Measured values published in PubChem BioAssay (NCI).
Compounds without any hit were thinned out: in the full panel of roughly 83,000, 20% have a hit.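 Testing used 96-well plates and a 48-hour single-concentration exposure. Example: -40 means 40% of the starting cells died.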 A number with no mark means an inactive call. Activity calls are given as the source filed them. How the source made its calls: active means growth percent below 10; inactive means the rest.

System: MDA-MB-468 breast
Assay: NCI-60 one-dose screen, 48 h (100 = growth as untreated, 0 = no growth, -100 = all killed)
Details: 10 µM unless noted

How did the growth turn out when NC(CC(N)C(=O)O)C(=O)O (stereo not given) was run?
Its growth is 90.5%.

How did the growth turn out when O=CN1N=C(c2cccc(Nc3ccnc4cc(Cl)ccc34)c2)CC1c1ccc(Cl)cc1 (stereo not given) was run?
Its growth is -4.05% (active).

How did the growth turn out when CCN(CC)CCOc1ccccc1-n1c(C)ccc1-c1ccccc1 was run?
Its growth is 85.1%.

For CCOC(=O)C1C(C(=O)OCC)C2C(=O)C3C(C(=O)OCC)C(C(=O)OCC)C3C(=O)C12 (stereo not given), which growth is on record?
The growth was 98.5%.

For NC(=O)c1cnc(Nc2cccc(N)c2)nc1NCCCNC(=O)C1CCC1, which growth is on record?
Its growth is 52.9%.

For Cc1ccc(C(=O)c2ccc(CC(=O)N=Nc3c(O)[nH]c4ccc(OC(F)(F)F)cc34)n2C)cc1, which growth is on record?
The growth was 108%.

With O=C(CCCCCCCCC(=O)N/N=C\c1cc(Cl)ccc1O)N/N=C\c1cc(Cl)ccc1O as the compound, how does the growth read?
The growth was -16% (active).

O=C1C=CC(O)=CC1=P(c1ccccc1)(c1ccccc1)c1ccccc1 was tested. Which growth did it give?
Its growth is 92%.

Which growth does the source give for CC1CC(O)CC(C)(C)C1 (stereo not given) here?
Its growth is 108%.

How did the growth turn out when CC(C)[C@@H]1CC[C@]2(C(=O)NCCCCN=C(N)N)CC[C@]3(C)[C@H](CC[C@@H]4[C@@]5(C)CCC(=O)C(C)(C)[C@@H]5CC[C@]43C)[C@@H]12 was run?
Its growth is 10.6%.

For COc1ccc(/C=C(/C#N)n2nnc3cccc(F)c32)cc1, which growth is on record?
Its growth is -5.27% (active).

With CCCCCC(C)c1ccc(O)c(C)c1 (stereo not given) as the compound, how does the growth read?
Its growth is 101%.

For O=C(Nc1ccccc1)Nc1ccccc1CNc1nc(Nc2ccc(OCCN3CCCC3)cc2)ncc1Cl, which growth is on record?
The growth was 17.7%.

How did the growth turn out when COc1cccc(/C=C/C(=O)c2sc(Nc3ccc(O)cc3)nc2C)c1 was run?
Its growth is 97.2%.

O=C(CSc1nc(-c2ccccc2)cc(=O)[nH]1)Nc1nc(-c2ccccc2)cs1 was tested. Which growth did it give?
The growth was 96.6%.

For OCCCCCCNc1ncnc2cc(Cl)ccc12, which growth is on record?
Its growth is 74.1%.

How did the growth turn out when N#Cc1c(NC(=O)c2ccccc2I)sc2c1CCCC2 was run?
The growth was 50%.

With O=C1C=CC(=Nc2cc(Br)c(O)c(Br)c2)C=C1 as the compound, how does the growth read?
The growth was 51.4%.

For CCOC(=O)N1CCc2c(sc3nc4nc[nH]n4c(=O)c23)C1, which growth is on record?
The growth was 112%.

Clc1ccc2c(NC3CCC(NC4CCCCC4)CC3)ccnc2c1 (stereo not given) was tested. Which growth did it give?
Its growth is -7.22% (active).

O=C(c1ccccc1)c1ccc(O)c2ncccc12 was tested. Which growth did it give?
Its growth is 25.6%.

How did the growth turn out when CNc1nc2ncc(-c3c(C)noc3C)cc2n1Cc1ccccc1 was run?
The growth was 34.7%.

CC(C)(CNC1CCCCC1)OC(=O)c1ccccc1 was tested. Which growth did it give?
Its growth is 94.3%.

Which growth does the source give for Cc1ccc(C(CN(C)C)C(=O)c2ccccc2)cc1 (stereo not given) here?
The growth was 4.73% (active).

For Cc1ccc(N)cc1[N+](=O)[O-], which growth is on record?
Its growth is 115%.

Which growth does the source give for CCCCCCCC/C=C/CCCCCCCC1=NC(C)(C)CN1C(C)(C)CO here?
Its growth is -91.5% (active).

Nc1nc(N)c2nc(CNc3ccc(C(=O)CC(CCC(=O)O)C(=O)O)cc3)cnc2n1 (stereo not given) was tested. Which growth did it give?
Its growth is 65.4%.

Which growth does the source give for COc1cc(/C=N/O)nc(-c2ccccn2)c1 here?
The growth was -16.9% (active).

Which growth does the source give for Cc1c2oc3c(C)ccc(C(=O)OC(C)C4NC(=O)C(C(C)C)N(C)C(=O)CN(C)C(=O)C5CCCN5C(=O)C(C(C)C)NC4=O)c3nc-2c(C(=O)OC(C)C2NC(=O)C(C(C)C)N(C)C(=O)CN(C)C(=O)C3CCCN3C(=O)C(C(C)C)NC2=O)c(N)c1=O (stereo not given) here?
Its growth is -68.7% (active).

Which growth does the source give for Cn1cnc([N+](=O)[O-])c1Sc1ncn[nH]1 here?
The growth was 73.5%.

With CCOC(OCC)c1cnc2nc(NC(C)=O)[nH]c(=O)c2n1 as the compound, how does the growth read?
Its growth is 109%.

How did the growth turn out when Cn1cc(-c2nonc2-c2cn(C)c3ccc(F)cc23)c2cc(F)ccc21 was run?
Its growth is 60.1%.

How did the growth turn out when CC(C)(C)c1cc(/C=N/NC(=O)c2ccccc2NC(=O)c2cccs2)c(O)c(C(C)(C)C)c1 was run?
Its growth is 25.3%.

With CC/C=C\C[C@H](O)C/C=C1/C(=O)C(Cl)=C[C@@H]1C/C=C\CCCC(=O)O as the compound, how does the growth read?
Its growth is 41.1%.

CC(=O)[C@@H]1CCC=C2CC[C@]3(C)[C@@H](CC[C@@H]4[C@@]5(C)CCCNC(C)(C)[C@@H]5CC[C@]43C)[C@H]21 was tested. Which growth did it give?
Its growth is -77.9% (active).

For c1cncc(CNc2ccccc2-c2nnc(Nc3ccc4c(c3)OCCO4)o2)c1, which growth is on record?
Its growth is -0.422% (active).

Nc1ccc2c(c1)Cc1cc(Cl)c(Cl)cc1-2 was tested. Which growth did it give?
The growth was 34.4%.

With COC1OC(C(COC(C)=O)OC(C)=O)C(OC(C)=O)C(OC(C)=O)C1OC(C)=O (stereo not given) as the compound, how does the growth read?
Its growth is 109%.

For O=C(Nc1nc2ccc(C(=O)N3CCN(/C=C/c4ccccc4)CC3)cc2s1)c1ccc(NCCc2ccccc2)c([N+](=O)[O-])c1, which growth is on record?
Its growth is 22.6%.

For COc1cccc(/C=C/C(=O)c2c(C)nc3ccccc3c2/C=C/c2ccc(C)cc2)c1OC, which growth is on record?
The growth was 58.3%.
